TDP1 inh: blocks human tyrosyl-DNA phosphodiesterase 1; Q9NUW8; recombinant TDP1, AlphaScreen DNA substrate cleavage; Potency, µM (top dose mostly 130 µM), hits mostly inhibitors; 0.28% of 350,000 active; further: nearly all actives have a fitted effect of over 40% in size
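AlphaScreen read-out: signal falls as enzyme removes the 3' tyrosine-FITC from a 5'-biotinylated DNA oligo (15 nM, 5 min, RT). Enzyme was E. coli-made recombinant Tdp1 at 1 nM, exposed to compound for 15 min beforehand; beads 10 ug/ml, 10 min.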
TDP1 cell CPT: DT40-hTDP1 cell growth loss with CPT. AID 686979. chicken DT40 Tdp1-/-;hTDP1 cells + 20 nM CPT, ATP luminescence, 48 h. Potency, µM (series often up to 46.2 µM), hits mostly inhibitors. 12% of 420,000 active; further: nearly all actives have a fitted effect of over 55% in size
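Cell growth measured by CellTiter-Glo luminescence after a minimum 48 h, 37 C compound exposure with 20 nM CPT in Tdp1-knockout DT40 cells stably expressing hTDP1, seeded 400/well; qHTS titration format.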
VP16 counter: counter-screen for ROR gamma inhibitors: Gal4-VP16 reporter; Drosophila S2 Gal4-VP16 UAS-luciferase, luminescence, 20 h; Potency, µM (doses to about 53.6 µM), hits mostly inhibitors; 3.5% of 310,000 active; AID 2546;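 further: Gal4-VP16 expression switched on by copper sulfate through the metallothionein promoter; nearly all actives have a fitted effect of over 50% in size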
TDP1 cell noCPT: qHTS for Inhibitors of human tyrosyl-DNA phosphodiesterase 1 (TDP1): qHTS in cells in absence of CPT. DT40 Tdp1-/- hTDP1 cells, no CPT, ATP luminescence, 48 h. Potency, µM (top dose mostly 46.2 µM), actives largely listed as inhibitors. 15% of 420,000 active. AID 686978, 2013; further: nearly all actives have a fitted effect of over 55% in size
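Chicken DT40 Tdp1-/- cells complemented with human TDP1, screened without camptothecin (DMSO vehicle only), 400 cells/well. Compounds pin-transferred, cells incubated at 37 °C for at least 48 hr. Growth read as ATP-dependent luminescence (CellTiter-Glo, 30 min at RT).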
RORg inh: blocks mouse ROR gamma transcriptional activity; P51450; AID 2551; 5.4% of 310,000 active; Drosophila S2 Gal4-RORgamma UAS-luciferase reporter, 20 h; Potency, µM (doses to about 53.6 µM), actives largely listed as inhibitors; further: nearly all actives have a fitted effect of over 60% in size
Target sequence (P51450 whole entry, looked up, the tested form may be a part): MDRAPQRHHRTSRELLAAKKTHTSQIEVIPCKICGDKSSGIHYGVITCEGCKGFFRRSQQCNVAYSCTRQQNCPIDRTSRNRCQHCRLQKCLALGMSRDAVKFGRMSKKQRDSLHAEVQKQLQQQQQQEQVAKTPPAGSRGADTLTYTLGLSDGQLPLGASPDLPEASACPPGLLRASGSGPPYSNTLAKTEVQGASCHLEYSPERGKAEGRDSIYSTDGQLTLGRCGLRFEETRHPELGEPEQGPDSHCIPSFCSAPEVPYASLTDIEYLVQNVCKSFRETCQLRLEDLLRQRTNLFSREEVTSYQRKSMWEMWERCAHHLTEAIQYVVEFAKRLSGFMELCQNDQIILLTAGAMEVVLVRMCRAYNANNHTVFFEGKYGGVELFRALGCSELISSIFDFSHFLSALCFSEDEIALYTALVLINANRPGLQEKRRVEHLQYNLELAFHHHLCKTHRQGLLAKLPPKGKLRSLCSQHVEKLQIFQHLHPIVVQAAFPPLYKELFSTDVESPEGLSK
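Compounds are pin-transferred onto Drosophila Schneider cells expressing a copper-inducible Gal4–ROR gamma transactivation domain fusion. After 1 hr, copper sulfate is added to 700 uM final; luciferase is read 20 hr later.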
Large screens that a line does not name were inactive. Rows were chosen to be rich in hits. Some 19% of all compounds tested hit in one or more screens of this group. The call rests on the fitted dose curve; in most records, active means well fitted curve in the direction sought with a large enough effect; inconclusive means small, poorly fitted or top-dose-only effect, or another doubt; inactive means no such curve, though single readings can be large; an effect the other way counts as inactive or inconclusive.

Cc1ccc(Nc2nc(N/N=C\c3ccc4c(c3)OCO4)nc(N3CCOCC3)n2)cc1	TDP1 cell CPT 8.2µM, TDP1 cell noCPT 9.2µM, RORg inh 8.91µM
N=C1/C(=C\c2ccc(-c3cc(Cl)cc(Cl)c3)o2)C(=O)N=C2SC=C(c3ccccc3)N12	TDP1 cell CPT inconclusive, TDP1 cell noCPT inconclusive
Cc1cccc(N/C(N)=N/c2nc(C(F)(F)F)cc(C(F)(F)F)n2)c1	none
COc1cc(/C=C2/C(=O)NN(c3cccc(F)c3)C2=O)ccc1OC(=O)c1ccco1	TDP1 cell CPT inconclusive, VP16 counter inconclusive, TDP1 cell noCPT 16µM
O=C(CSCc1cnn(-c2ccccc2)c1-n1cccc1)Nc1ccc(F)cc1F	TDP1 cell CPT inconclusive, TDP1 cell noCPT 18µM (no result: VP16 counter, RORg inh)
CC(C)n1c(CN2CCN(C(=O)c3ccco3)CC2)nc2c1c(=O)n(C)c(=O)n2C	TDP1 cell CPT inconclusive, VP16 counter inconclusive, TDP1 cell noCPT inconclusive
COc1c(O)cc2c(c1O)C1OC(CO)C(O)C(O)C1OC2=O (configuration not stated)	none (no result: TDP1 inh, VP16 counter, RORg inh)
CN(C)C(=O)Cn1c(SCC(=O)NCc2ccc3c(c2)OCO3)nc2ccccc21	none
O=C(NCCc1csc(-c2cccnc2)n1)c1ccccc1	none
O=C(CSC1=NC(=O)C(Cc2ccccc2)C(=O)N1)NC1CCCCC1 (configuration not stated)	none (no result: VP16 counter)
CC(=O)N(C1CC(C)C(C#N)(C#N)C1(C#N)C#N)N(C)C (configuration not stated)	TDP1 cell CPT 0.52µM, TDP1 cell noCPT 0.58µM, RORg inh 7.9µM
COc1ccccc1Cn1c(C)nc2ccccc21	VP16 counter inconclusive, TDP1 cell noCPT inconclusive, RORg inh 14µM
CCSc1nc(-c2ccc(OC)cc2)cc(-c2ccccc2)c1C#N	TDP1 inh inconclusive, TDP1 cell CPT inconclusive, TDP1 cell noCPT 23.1µM
Cc1ccc(OCC(O)CN2CCN(Cc3ccc4c(c3)OCO4)CC2)cc1C (configuration not stated)	TDP1 cell noCPT inconclusive
Cc1ccc2[nH]c(=O)c(CN(c3cccc(C)c3C)S(=O)(=O)c3ccccc3)cc2c1	TDP1 cell CPT 16.4µM, TDP1 cell noCPT 5.8µM
COc1cc(C(=O)NCCC(=O)NC(C)C)cc(OC)c1OC	none
Cc1cccc(C)c1OCc1cc(C(=O)N(C)Cc2cc(C3CC3)n[nH]2)no1	TDP1 cell CPT inconclusive, TDP1 cell noCPT inconclusive
CCC1=C(c2ccc(C)cc2)S(=O)(=O)N=C1N1CCC(C(=O)NCc2ccc(N(C)C)cc2)CC1	TDP1 cell CPT 18µM, TDP1 cell noCPT 23µM (no result: VP16 counter, RORg inh)
COc1ccccc1C(=O)NCC(=O)NCCC(c1ccccc1)c1ccccc1	TDP1 cell CPT 15µM, TDP1 cell noCPT 16µM (no result: VP16 counter, RORg inh)
O=C(Cn1c(SCc2cccc(F)c2)nc2cccnc21)Nc1ccc(F)c(Cl)c1	TDP1 cell CPT 26µM, TDP1 cell noCPT 15µM (no result: VP16 counter, RORg inh)
CCn1ncc(Br)c1C(=O)Nc1ccc(F)cc1F	TDP1 cell noCPT inconclusive
COC(=O)c1cc(CSC(=N)N)ccc1OCCC(C)C	TDP1 cell CPT inconclusive, VP16 counter inconclusive, TDP1 cell noCPT 23.1µM, RORg inh inconclusive
CCOc1ccc(CCNc2nc3c(-c4ccc(C)cc4)nnn3c3ccccc23)cc1OCC	TDP1 cell noCPT inconclusive (no result: VP16 counter, RORg inh)
CCCOc1ccc(C(=O)CCNC(Cc2c[nH]c3ccccc23)C(=O)O)cc1 (configuration not stated)	TDP1 cell CPT 4.6µM, VP16 counter inconclusive, TDP1 cell noCPT 7.3µM, RORg inh inconclusive (no result: TDP1 inh)
CCOc1ccc(CCNC(=O)Cn2cccc2C(=O)c2ccccc2)cc1OCC	none
CC(OC(=O)c1cc(-c2cccnc2)nc2ccccc12)C(=O)Nc1ccc2ccccc2c1 (configuration not stated)	TDP1 cell CPT inconclusive, TDP1 cell noCPT 18µM, RORg inh inconclusive
CCOC(=O)c1c(C)nc2sc3c(=O)n(-c4ccc(OC)cc4)nnc3c2c1-c1ccc(OC)cc1	TDP1 cell CPT inconclusive, TDP1 cell noCPT inconclusive
CCc1c(C(=O)Nc2ccc(S(=O)(=O)N3CCOCC3)cc2)csc1C	TDP1 cell CPT 23.1µM, TDP1 cell noCPT 18.4µM
O=c1c2cc(N3CCOCC3)ccc2[nH]c(=S)n1Cc1ccccc1Cl	VP16 counter inconclusive, RORg inh inconclusive
COCCNc1nc(NCc2cccc(OC)c2)c2sccc2n1	TDP1 cell CPT 15µM, TDP1 cell noCPT 18µM (no result: TDP1 inh, VP16 counter, RORg inh)
O=S1(=O)c2cccc3cccc(c23)N1CCBr	none
CCOC(=O)C(NC(=O)c1cccnc1)(Nc1cccc(C)n1)C(F)(F)F (configuration not stated)	none
O=C1c2ccccc2N2C(=O)c3ccccc3C2N1Cc1ccco1 (configuration not stated)	TDP1 cell CPT 23.1µM, VP16 counter inconclusive, TDP1 cell noCPT 18.4µM
Cc1ccc(NC2=C(C(=O)c3ccccc3)N(C)S(=O)(=O)c3ccccc32)cc1	TDP1 cell CPT 29µM, TDP1 cell noCPT 26µM
COc1ccc(-c2cc(-c3n[nH]c(=S)n3-c3ccccc3OC)[nH]n2)cc1	VP16 counter inconclusive, RORg inh inconclusive
OC(c1cccc(OCc2ccccc2)c1)c1nnc(-c2ccccc2)o1 (configuration not stated)	TDP1 cell CPT 18µM, VP16 counter inconclusive, TDP1 cell noCPT 18µM
O=C(NC(=S)NCC1CCCO1)c1ccccc1[N+](=O)[O-] (configuration not stated)	RORg inh 10µM
COc1ccc2c(c1)c(C(O)CN1CCN(Cc3ccc4c(c3)OCO4)CC1)c(C)n2C (configuration not stated)	TDP1 cell CPT inconclusive, TDP1 cell noCPT 23µM
CN(c1ccccc1)S(=O)(=O)c1cccc(C(=O)OCC(=O)Nc2ccc3[nH]c(=O)[nH]c3c2)c1	none (no result: TDP1 inh, VP16 counter, RORg inh)
COc1ccc(OCCCC(=O)OCC(=O)Nc2nnc(-c3ccccc3)o2)cc1	TDP1 cell noCPT inconclusive (no result: VP16 counter, RORg inh)
CC(C)Oc1cccc(C(=O)Nc2ncn[nH]2)c1	VP16 counter inconclusive, RORg inh 15.8µM
N#Cc1nc(COc2ccc(F)cc2)oc1N1CCCCC1	none
COc1cccc(N/C(=N/C(=S)Nc2ccc(C)cc2C)Nc2nc(C)cc(C)n2)c1	TDP1 cell CPT inconclusive, VP16 counter 3.2µM, TDP1 cell noCPT 18µM, RORg inh 1.3µM

High-throughput results (PubChem)
